These sequences were tested on VDR:RXRa (NR concentration 270 nM, RXRa partner concentration 90 nM) (assay: PBM binding z-score (relative to random genomic background probes); higher = stronger binding; sequences stand for … in GC…GCGATTGACAGCGTAGAATGAAGG).
Experimental: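 Protein-binding microarray (Agilent 4x180K custom design, double-stranded 60-nt probes: 5' GC cap, 34-nt variable region, 24-nt constant primer region; full probe sequence given). Purified or IVT nuclear receptor:RXRα heterodimers (3:1 NR:RXRα, mostly 270:90 nM) or homodimers were incubated for 1 h in PBS with 2% milk and no ligand, then detected with Alexa488 antibodies. Fluorescence from o1-orientation probes (~5 replicates averaged) was converted to z-scores against 500 random hg19 background probes. Variable regions are seed direct-repeat (DR0–DR5) sites, all their single-nucleotide variants and half-site ablations.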

| Sequence | PBM binding z-score |
| --- | --- |
| CTGTGTAGGTTAAGGGGGTCATTCAGTTTGAAAG | 7.46 |
| CATACACGGTCAGCTAGGCCAGAGTAGGGACGGC | -0.0494 |
| TAGCCTCGGTCATTCAGGGGCCAGTATAGAAAGC | 0.169 |
| CGAACTGGGTCACCAGGACAGTGAAGAGGTTGGA | 2.13 |
| TTTAGTTGGTCAAAGGTCACACACTCGAAATGCG | 5.36 |
| TAGCATAGGTCATGCGGGCCAGTATAGTGTCGGC | 4.32 |
| CTCGAAAGGTCGTGCTCAGGTGAGTACACCAAAC | 3.6 |
| TAGCCAAGGTCATTCAGGGGCCAGTATAGAAAGC | 5.28 |
| CGTCCAAGGTCAAGCTCAGTGAAAGAGACTCGAA | 4.06 |
| ATATGCAGGTTAGGGTCATTCAGAAAGTAGGGAA | 4.26 |
| TCGAGTAGGTTACGGGGGCATTAAGGGATGAAGA | 3.4 |
| TCGAGTAGGTTACGGGGGCATTCTGGGATGAAGA | 3.65 |
| GATACAGGGTCAACTAGAGGCCAGAGTATGGAAA | 4.98 |
| CCTAGTTGGTCAGGAGGTCCCACACCGGATATGA | 0.0687 |
| CCGATTAGGTTACGAGGGGGCATTCAGTGCGAAT | 5.1 |
| CTAACTAGGTCAAGGTCAAAGTCGGTTTGTGCCA | 5.07 |
| CGTCCAACGTCAAGGTCAGTGAAAGAGACTCGAA | 1.18 |
| TTACCAAAGTGAAAGGTCGTTGATGCACGCCTTG | 1.86 |
| CCGCGTAGGTTACGAGGGGGCATTCAGTGCGAAT | 5.31 |
| ATACCAAGGTTATCGTGAGGTCGTTGATACTAAC | 4.98 |

| Sequence | PBM binding z-score |
| --- | --- |
| ATCGAAAGGTCGACGAGTTGAGTATACACCGTTT | 6.08 |
| CGAACTAGGTCACCAGTACAGTGAAGAGGTTGGA | 2.27 |
| TCGGGTAGGTTACGGGGGCATTCAGGGATGAAGA | 4.77 |
| CTATGTAGGTTAAGGGGGTCATTCTGTTTGAAAG | 7.27 |
| TCTAGTTGGTCGCGGAGGTCACACACGACGGGTA | 4.55 |
| CTATGTAGGTTAAGGGGCTCATTCAGTTTGAAAG | 0.993 |
| ATATGTAGGTAACATCCGGGTCATTCAGGCTATG | 3.75 |
| CGAACTAAGTCATTGACAGGACAGTGAATAGTAA | -0.19 |
| CCGAGTAGGTTACGAGGTGGCATTCAGTGCGAAT | 0.516 |
| AGTCAAAGTTCACGAGGTAACGTAAGATTCAGCT | 4.94 |
| ATATGTAGGTTAGAGTCATTCAGAAAGTAGGGAA | 0.295 |
| CGGACTGGGGCAAAGGTTACCATACTCAGTACGA | 1.9 |
| ATATGTAGGTTAGGGTCATTAAGAAAGTAGGGAA | 3.86 |
| CGTCCAAGGTCAGCAGGTCACTGAAAGCGACGTG | 4.5 |
| CCTTACGGGTCAAGGTTGTAGCACGGGTGGTACG | 3.02 |
| CGAACCAGGTCACCAGGACAGTGAAGAGGTTGGA | 3.17 |
| TAGCCTAGGCCATGGGCCAGTATACCACGCGAAC | -0.852 |
| CTATGTAGGTTAAGGGGGACATTCAGTTTGAAAG | 4.95 |
| ATATGGAGGTTAGGGTCATTCAGAAAGTAGGGAA | 4.64 |
| ATCGAAACGTCGACGAGGTGAGTATACACCGTTT | -0.119 |

Reference: the supplement of paper PMC6555819
